# Jurkat NFkB inh: inhibitors of the PMA/ionomycin-induced NF-kB reporter in Jurkat cells. PMA/ionomycin-induced NF-kB luciferase reporter, luminescence. inhibition, % at 4 µM. actives 0.53% (n = 330,000); in the data active = inhibition above about 50%
# Shn3 inh set2: inhibitors of Schnurri-3 3'UTR reporter in osteoblasts. Clone20 osteoblast Shn3 3'UTR firefly luciferase, 24 h. inhibition, % at 12.5 µM. actives 0.52% (n = 360,000);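 active = mean inhibition of at least 75% with every replicate also reaching 75%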;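 also: 0% = median of neutral control wells and 100% = pilot-screen positive control compound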
# Beta cell apopt: blocks beta cell apoptosis; INS-1E cytokine-induced death, ATP luminescence, 48 h; percent of positive-control rescue, neutral wells zero; protection from apoptosis, % (concentration not given with the values); actives 0.8% (n = 300,000); AID 435005;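 active = Every replicate reaches about 75%, or at least half do and their mean reaches it too, limit read from the data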;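 also: 0% = cytokine-treated negative control wells and 100% = positive control rescue; higher means more ATP so stronger rescue from cytokine killing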
# Calb FLC: C. albicans growth modulation with fluconazole; C. albicans CaCi-2 (fluconazole-resistant clinical isolate) + fluconazole, Alamar Blue growth, 48 h; growth inhibition, % (no concentration beside the values); actives 0.57% (n = 300,000);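 active = growth inhibition above about 58% in most replicates, limit read from the data, passing the limit was not always enough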;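 also: all wells also contain fluconazole at 8 µg/ml as a sub-toxic cotreatment; 0% = median of DMSO wells and 100% = median of geldanamycin control wells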
# 697 NFkB inh: inhibitors of the PMA/ionomycin-induced NF-kB reporter in 697 B cells; 697 B-cell NF-kB luciferase reporter, 16 h; inhibition, % at 4 µM; actives 0.33% (n = 330,000); AID 435022; in the data active = inhibition above about 35%
# Numbers without * were called inactive; x = not tested or not shown. In the library only some 2% were active in any assay of this set; here they are far more common.
SMILES,Jurkat NFkB inh,Shn3 inh set2,Beta cell apopt,Calb FLC,697 NFkB inh
COc1ccc(NC(=O)Nc2nc3c(s2)CCCC3)cc1,-131.4,-34.7,6.5,80.1*,-154.9
CCOc1ccc(-c2noc(CCC(=O)NC3CCCCC3)n2)cc1OC,-9.8,-13.5,-8.1,5.0,-11.2
COc1ccc(/C=N/NC(=O)c2nnn(-c3nonc3N)c2-c2cccc(OC)c2)cc1,-9.0,23.1,-9.1,-0.4,12.3
O=C(Nc1ccc2c(c1)OCO2)c1cc(Cl)ccn1,-140.3,-58.5,1.7,x,-134.3
O=C(N/N=C/c1cc(Br)ccc1O)c1ccccc1Cl,20.3,42.4,68.9,89.1*,-34.0
N#CC(C#N)=C1C=CC=CN1/C(=C\c1ccco1)C(=O)c1ccc(Br)cc1,x,89.6*,100.8*,x,x
CC(C)CC(N)c1csc(NC(=O)c2cc(C(C)(C)C)nn2Cc2ccccc2)n1 (configuration not stated),x,96.9*,x,x,x
COC(=O)c1cccc(NC(=O)Nc2ccc(Cl)cc2)c1,-1.8,-40.3,8.4,-14.5,-69.7
COc1cc(OC)c2c(-c3cccc(-c4ccc(C(C)=O)cc4)c3)cc(=O)oc2c1,x,-4.5,x,x,-36.5
CCC(=NCCc1c(C)[nH]c2ccccc12)C1=C(O)CC(c2ccccc2)CC1=O (configuration not stated),49.0,24.1,16.6,13.5,-17.9
Cc1cccc(C(=O)N[C@H](C(=O)Nc2ncc(C)s2)C(C)C)c1,5.0,-10.1,75.5*,-20.2,-30.1
CN(C)CCNC(=O)c1cccc(-c2cnc3c(NC=O)cc(/C=C/c4ccccc4)cn23)c1,x,3.2,x,x,x
COc1cccc2c(SCC(=O)N/N=C/c3ccc(O)c(O)c3)cc(C)nc12,x,9.2,3.8,92.3*,x
Cc1ccccc1CN1[C@@H]2c3ccccc3C[C@@H]2OCCS1(=O)=O,-3.1,22.8,-4.0,14.1,8.3
CC1=C(C(=O)N(C)C)CC(CC(=O)NCC2CCCCC2)C(=O)N1CCCN1CCCC1=O (configuration not stated),x,-1.9,x,x,x
CCN(CC)S(=O)(=O)c1ccc(N2CCN(c3ccccc3OC)CC2)c(N)c1,16.0,76.2,126.3*,11.3,2.5
O=c1[nH]c(/C=C\c2ccccc2F)nc(O)c1[N+](=O)[O-],9.0,5.3,-5.5,1.2,-15.0
COc1c(Cl)cc(Cl)cc1/C=N/NC(=O)c1nnn(-c2nonc2N)c1CN1CCC(C)CC1,8.0,21.1,26.1,-4.0,11.7
COc1cc(NC(=S)N2CCN(S(=O)(=O)c3ccc(F)cc3)CC2)cc(OC)c1,3.1,17.9,-1.1,-26.1,-5.5
Cc1[nH]c2ccccc2c1CN1CCC(Cc2ccccc2)CC1,3.0,18.5,103.7*,59.5,4.0
COc1cc(/C=C/C(=O)OCC(=O)NCCN2C(=O)CSC2=O)ccc1OCC#N,-4.5,18.3,-0.4,x,6.9
COc1cc(SC)ccc1C(=O)Nc1ccc2c(c1)OCO2,x,-112.3,x,14.9,x
O=[N+]([O-])c1ccccc1N=Nc1c(O)[nH]c2ccc(F)cc12,x,85.1*,x,x,x
CCN(CC)C(=O)c1ccc2nc3ccccc3nc2c1,-10.3,-15.0,-10.5,2.7,-10.5
Cc1cc2cc(CN3C(=O)c4ccccc4C3=O)ccc2n1C,-4.1,13.6,99.7*,6.1,11.4
SMILES,Jurkat NFkB inh,Shn3 inh set2,Beta cell apopt,Calb FLC,697 NFkB inh
CCOP(=O)(OCC)C(Cc1ccc(OC)c(OC)c1)N=C(c1ccccc1)c1ccccc1 (configuration not stated),x,-16.6,x,x,x
O=Cc1cn(-c2ccccc2)nc1-c1ccccc1,-22.2,-34.7,x,5.5,-4.9
COc1ccc(N2CCN(S(=O)(=O)c3cc(-c4cc(C)no4)ccc3C(C)C)CC2)cc1,22.8,23.7,-0.4,6.7,-72.6
C/C(=N\O)c1cc(Cl)cc(Cl)c1O,-8.4,-11.5,-9.9,76.7*,4.9
Cc1ccc(CN2C(=O)/C(=C\c3ccc(C(=O)NCc4cccnc4)cc3)Oc3ccccc32)cc1,-5.7,x,99.1*,1.0,29.0
C#CCOCCOCCOCCNc1nc(N2CCN(C(=O)CCCCCCCCCCNC(=O)[C@H](CCCCN)n3cc(CCO)nn3)CC2)nc(N2CCN(C(=O)CCCCCCCCCCNC(=O)[C@H](CCCN=C(N)N)n3cc(C[C@@H](C)CC)nn3)CC2)n1,14.8,51.8,62.8,x,1.0
Cc1nc(-c2cccc(NC(=O)c3ccco3)c2)cs1,-21.6,-16.7,-8.8,72.9,7.0
CN(C(=O)COC(=O)CCC(=O)c1ccc(F)cc1)C1CCCCC1,-5.3,-25.1,-7.8,x,8.5
CCN(CC)S(=O)(=O)c1ccc(N2CCOCC2)c(NC(=O)c2nn(C(C)C)c(=O)c3ccccc23)c1,x,86.1*,x,x,x

# Assay outcomes: PubChem BioAssay, several laboratories
